Here are results for eight compounds from PubChem BioAssay (EPA / NIEHS).

Assay [1] is described as follows: ATG_E_Box_CIS: Attagene CIS-FACTORIAL HepG2 Assay for human Enhancer Box (E-box) (AID 2282936). To be noted: HepG2 E-box cis-reporter transcription, actives raise or lower the signal. Put shortly:
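HepG2 cells transiently transfected with multiplexed cis-element reporter units, dosed 24 h; reporter mRNA quantified by RT-PCR, 6-FAM labelling, HpaI digestion and capillary electrophoresis. E-box (USF1) signal fitted bidirectionally vs DMSO.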

The nature of assay [2]: ATG_M_61_CIS: Attagene CIS-FACTORIAL HepG2 Assay for M61 Transcription Factor (Internal Marker) (AID 2282937). The following applies: HepG2 Attagene CIS-FACTORIAL M61 internal marker reporter; actives raise or lower the signal. Put shortly: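 Transfect HepG2 with MRTUs; dose 24 h; isolate RNA; reverse-transcribe with DNase I treatment; PCR-amplify, FAM-label and cut with HpaI for 2 h at 37 C; resolve by CE. Bidirectional fitting against DMSO.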

Assay [3] is described as follows: ATG_EGR_CIS: Attagene CIS-FACTORIAL HepG2 Assay for human Early Growth Response 1 (EGR1) (AID 2282938). To be noted: HepG2 Attagene CIS-FACTORIAL EGR reporter mRNA; actives raise or lower the signal. Put shortly:
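After a 24 h treatment of transiently transfected HepG2 cells, total RNA was reverse-transcribed and reporter sequences PCR-amplified, labelled and run on capillary electrophoresis. Reporters sit under cis-regulatory promoters sensing endogenous factors.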

Assay [4] is described as follows: ATG_M_19_CIS: Attagene CIS-FACTORIAL HepG2 Assay for M19 Transcription Factor (Internal Marker) (AID 2282939). The following applies: HepG2 Attagene CIS-FACTORIAL M19 internal marker reporter; actives raise or lower the signal. Put shortly: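 Chemical-treated HepG2 (24 h) with MRTU constructs; reporter transcripts detected by fluorescent RT-PCR fragment analysis on capillary electrophoresis. Internal background marker, DMSO as baseline.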

The nature of assay [5]: ATG_ERE_CIS: Attagene CIS-FACTORIAL HepG2 Assay for Estrogen Response Element (ERE) (AID 2282940). The following applies: HepG2 ERE cis-reporter, Attagene RNA transcript; actives raise or lower the signal. Put shortly: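 Human liver cells (HepG2) bearing transiently transfected, promoter-regulated reporter units were exposed 24 h. Reporter mRNA induction was detected by capillary electrophoresis of labelled RT-PCR products and fitted bidirectionally to DMSO.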

Assay [6] in a line: ATG_Ets_CIS: Attagene CIS-FACTORIAL HepG2 Assay for human Erythroblast Transformation Specific (ETS) (AID 2282941). The following applies: HepG2 ETS cis-reporter transcription, actives raise or lower the signal. Put shortly:
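HepG2 cells transfected with multiple cis-regulated reporter units measuring endogenous ETS-driven transcription, 24 h after dosing. Reporter mRNA quantified by RT-PCR with capillary electrophoresis; bidirectional fit relative to DMSO.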

In assay [7] the target is Hepatocyte nuclear factor 3-beta (Homo sapiens) (UniProt Q9Y261). The experiment in a line: ATG_FoxA2_CIS: Attagene CIS-FACTORIAL HepG2 Assay for human Forkhead box A2 (FOXA2) (AID 2282942). To be noted: HepG2 cis-reporter transcription factor activity, 24 h; actives raise or lower the signal. Put shortly: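 24 h dosing of HepG2 bearing cis-reporter constructs; mRNA readout by RT-PCR/CE fluorescence; bidirectional fit, DMSO baseline.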

Assay [8] in a line: ATG_FoxO_CIS: Attagene CIS-FACTORIAL HepG2 Assay for human Forkhead box O (FoxO) (AID 2282943). The following applies: HepG2 Attagene cis-reporter, FoxO element, mRNA; actives raise or lower the signal. Put shortly: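 Transfected HepG2 reporter cells exposed to test chemical for 24 h; reporter RNA measured by reverse transcription, PCR and fluorescent capillary electrophoresis; curves fitted for increases and decreases against DMSO.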

Assay [9] can be described thus: ATG_GATA_CIS: Attagene CIS-FACTORIAL HepG2 Assay for human GATA Binding Protein (AID 2282944). The following applies: HepG2 GATA cis-element reporter, Attagene multiplex mRNA; actives raise or lower the signal. Put shortly:
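Transfected cis-reporter HepG2 cells were treated with chemicals for 24 hours. Total RNA was then converted to cDNA, amplified with reporter-specific primers and analysed by fluorescent capillary electrophoresis, using DMSO-treated wells as baseline.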

Assay [10] in a line: ATG_GLI_CIS: Attagene CIS-FACTORIAL HepG2 Assay for human Zinc Finger Protein GLI1 (AID 2282945). To be noted: HepG2, Attagene cis-factorial reporter mRNA, GLI element; actives raise or lower the signal. Put shortly:
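Transiently transfected HepG2 cells report endogenous transcription factor activity via cis-element-driven reporter units. After 24 h compound exposure, reporter mRNA was measured by RT-PCR with capillary electrophoresis; bidirectional fitting against DMSO baseline.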

The target of assay [11] is Bile acid receptor (Homo sapiens) (UniProt Q96RI1). The experiment in a line: ATG_IR1_CIS: Attagene CIS-FACTORIAL HepG2 Assay for human Nuclear Receptor Subfamily 1 Group H Member 4 (NR1H4), IR1 submotif (AID 2282946). To be noted: IR1 reporter transcription, actives raise or lower the signal. Put shortly:
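HepG2 cells transiently transfected with multiple cis-promoter-driven reporter units to measure endogenous transcription factor activity; 24 h exposure. Reporter mRNA read by RT-PCR, FAM labelling, HpaI digestion and capillary electrophoresis. Bidirectional fit versus DMSO.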

Assay [12] can be described thus: ATG_GRE_CIS: Attagene CIS-FACTORIAL HepG2 Assay for human Glucocorticoid Response Elements (GRE) (AID 2282947). To be noted: HepG2 GRE cis-reporter, Attagene multiplex mRNA; actives raise or lower the signal. Put shortly: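 Transiently transfected HepG2 cells carrying GRE cis-reporter units (endogenous TF activity) dosed 24 h; reporter mRNA quantified by RT-PCR, 6-FAM labelling, HpaI digestion and capillary electrophoresis. Bidirectional fit versus DMSO baseline.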

The nature of assay [13]: ATG_ISRE_CIS: Attagene CIS-FACTORIAL HepG2 Assay for human Interferon Regulatory Factor 1 (IRF1) binding to an Interferon-Stimulated Response Element (ISRE) (AID 2282948). To be noted: HepG2 ISRE cis-reporter (Attagene), mRNA transcription readout; actives raise or lower the signal. Put shortly:
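Transiently transfected HepG2 cells carrying cis-element reporter units, dosed 24 hours. Reporter mRNA quantified by RT-PCR, fluorescent primer extension, HpaI digestion and capillary electrophoresis. Bidirectional fitting relative to DMSO.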

The nature of assay [14]: ATG_M_32_CIS: Attagene CIS-FACTORIAL HepG2 Assay for M32 Transcription Factor (Internal Marker) (AID 2282949).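 Further: background control marker of the multiplexed CIS panel rather than a real target.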 The following applies: HepG2 Attagene cis-factorial M32 reporter, mRNA; actives raise or lower the signal. Put shortly: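 HepG2 cells transiently transfected with multiplexed cis-regulated reporter units, dosed 24 h. Reporter mRNA quantified by RT-PCR, 6-FAM labelling, HpaI digestion and capillary electrophoresis; bidirectional fit vs DMSO.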

A short description of assay [15]: ATG_M_06_CIS: Attagene CIS-FACTORIAL HepG2 Assay for M06 Transcription Factor (Internal Marker) (AID 2282950). To be noted: HepG2 Attagene CIS-FACTORIAL M06 internal marker reporter; actives raise or lower the signal. Put shortly: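 Cells (HepG2, transiently carrying cis-driven reporter units) receive chemical for 24 h before RNA isolation. Reporter cDNA is PCR-amplified, FAM-labelled by primer extension, HpaI-digested and sized on a capillary analyser.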

Assay [16] deals with Hypoxia-inducible factor 1-alpha (Homo sapiens) (UniProt Q16665). The experiment in a line: ATG_HIF1a_CIS: Attagene CIS-FACTORIAL HepG2 Assay for human Hypoxia Inducible Factor 1 (HIF1A) (AID 2282951). The following applies: HepG2 Attagene cis-factorial HIF1a reporter transcription; actives raise or lower the signal. Put shortly: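 After 24 h chemical exposure of reporter-transfected HepG2 cells, reporter cDNA was PCR-amplified, labelled by 6-FAM primer extension (2 min 95 C, 20 s 68 C, 10 min 72 C), HpaI-cut (2 h, 37 C) and analysed by CE.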

For assay [17], the target named is Hepatocyte nuclear factor 6 (Homo sapiens) (UniProt Q9UBC0). The experiment in a line: ATG_HNF6_CIS: Attagene CIS-FACTORIAL HepG2 Assay for human Hepatocyte Nuclear Factor 6 (HNF6) (AID 2282952). The following applies: HepG2 Attagene cis-factorial HNF6 reporter transcription; actives raise or lower the signal. Put shortly: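 HepG2, transient MRTU transfection (cis promoters); 24 h chemical exposure; total RNA → oligo(dT) RT → PCR → 6-FAM labelling → HpaI cut → CE; bidirectional fit vs DMSO.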

The target of assay [18] is Heat shock factor protein 1 (Homo sapiens) (UniProt Q00613). Briefly: ATG_HSE_CIS: Attagene CIS-FACTORIAL HepG2 Assay for human Heat Shock Transcription Factor 1 (HSE) (AID 2282953). To be noted: HepG2 HSE cis-reporter, Attagene RNA transcription; actives raise or lower the signal. Put shortly: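 Liver-derived HepG2 cells carry transiently introduced multiple reporter units governed by cis promoters. Reporter RNA measured 24 h post-dose through reverse transcription, PCR amplification, fluorescent labelling and capillary electrophoresis, normalised to DMSO.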

Assay [19] is described as follows: ATG_MRE_CIS: Attagene CIS-FACTORIAL HepG2 Assay for human Metal Responsive Element (MRE) (AID 2282954). The following applies: HepG2 MRE cis-reporter transcription, Attagene multiplex; actives raise or lower the signal. Put shortly:
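HepG2 cells transiently transfected with cis-element-driven reporter units; mRNA measured 24 h after dosing. Reporter transcripts quantified by RT-PCR, FAM labelling, HpaI digestion and capillary electrophoresis; bidirectional fit versus DMSO.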

The source made the active and inactive calls. How the source made its calls: active means hit-call score of the fitted dose curve at least 0.9, where 1 is the maximum; inactive means score below 0.9.

As a reminder, the AC50 is the midpoint of the concentration-response curve, whichever way the signal moves.

Sequence of Heat shock factor protein 1 (Homo sapiens) (Q00613 whole entry, looked up): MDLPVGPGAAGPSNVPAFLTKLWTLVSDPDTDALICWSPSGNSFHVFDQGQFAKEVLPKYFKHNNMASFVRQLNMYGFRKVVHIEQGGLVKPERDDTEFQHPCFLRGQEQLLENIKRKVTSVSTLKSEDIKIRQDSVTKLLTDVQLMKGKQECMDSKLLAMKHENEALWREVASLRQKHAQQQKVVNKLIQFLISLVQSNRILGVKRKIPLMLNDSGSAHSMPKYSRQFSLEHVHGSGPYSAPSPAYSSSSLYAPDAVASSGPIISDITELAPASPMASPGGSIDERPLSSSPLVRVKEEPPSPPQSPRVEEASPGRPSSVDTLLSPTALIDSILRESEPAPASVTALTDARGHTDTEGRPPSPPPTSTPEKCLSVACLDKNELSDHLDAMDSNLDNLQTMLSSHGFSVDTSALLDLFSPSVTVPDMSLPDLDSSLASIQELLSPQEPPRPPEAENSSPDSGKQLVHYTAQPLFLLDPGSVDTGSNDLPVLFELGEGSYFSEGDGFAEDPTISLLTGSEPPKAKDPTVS
Sequence of Hepatocyte nuclear factor 3-beta (Homo sapiens) (Q9Y261 whole entry, looked up): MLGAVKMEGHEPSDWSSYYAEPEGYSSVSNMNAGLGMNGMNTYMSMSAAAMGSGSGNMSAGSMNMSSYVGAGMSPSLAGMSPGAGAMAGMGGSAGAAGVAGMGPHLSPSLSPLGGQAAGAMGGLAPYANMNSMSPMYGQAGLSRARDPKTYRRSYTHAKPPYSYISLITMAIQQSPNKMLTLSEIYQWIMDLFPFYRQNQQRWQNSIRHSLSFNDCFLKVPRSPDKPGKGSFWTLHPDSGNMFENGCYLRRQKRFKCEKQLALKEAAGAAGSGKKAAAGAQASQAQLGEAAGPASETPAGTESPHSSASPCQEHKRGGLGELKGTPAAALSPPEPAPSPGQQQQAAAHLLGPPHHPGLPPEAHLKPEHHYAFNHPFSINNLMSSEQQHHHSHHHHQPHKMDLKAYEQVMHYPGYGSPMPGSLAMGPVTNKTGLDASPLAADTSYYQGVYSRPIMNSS
Sequence of Bile acid receptor (Homo sapiens) (Q96RI1 whole entry, looked up): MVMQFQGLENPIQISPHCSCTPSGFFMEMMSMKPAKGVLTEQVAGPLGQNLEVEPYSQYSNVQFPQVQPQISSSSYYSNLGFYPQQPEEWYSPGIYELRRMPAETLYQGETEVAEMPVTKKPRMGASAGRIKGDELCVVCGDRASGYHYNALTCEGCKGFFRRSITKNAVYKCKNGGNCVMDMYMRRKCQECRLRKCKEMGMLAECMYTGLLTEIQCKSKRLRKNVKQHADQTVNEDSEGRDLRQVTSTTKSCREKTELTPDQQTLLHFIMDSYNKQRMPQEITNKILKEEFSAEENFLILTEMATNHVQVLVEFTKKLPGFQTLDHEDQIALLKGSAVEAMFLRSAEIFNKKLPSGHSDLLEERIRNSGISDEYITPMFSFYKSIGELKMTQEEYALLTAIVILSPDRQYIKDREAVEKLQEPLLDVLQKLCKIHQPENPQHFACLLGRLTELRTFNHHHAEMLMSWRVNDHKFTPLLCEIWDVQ
Sequence of Hypoxia-inducible factor 1-alpha (Homo sapiens) (Q16665 whole entry, looked up): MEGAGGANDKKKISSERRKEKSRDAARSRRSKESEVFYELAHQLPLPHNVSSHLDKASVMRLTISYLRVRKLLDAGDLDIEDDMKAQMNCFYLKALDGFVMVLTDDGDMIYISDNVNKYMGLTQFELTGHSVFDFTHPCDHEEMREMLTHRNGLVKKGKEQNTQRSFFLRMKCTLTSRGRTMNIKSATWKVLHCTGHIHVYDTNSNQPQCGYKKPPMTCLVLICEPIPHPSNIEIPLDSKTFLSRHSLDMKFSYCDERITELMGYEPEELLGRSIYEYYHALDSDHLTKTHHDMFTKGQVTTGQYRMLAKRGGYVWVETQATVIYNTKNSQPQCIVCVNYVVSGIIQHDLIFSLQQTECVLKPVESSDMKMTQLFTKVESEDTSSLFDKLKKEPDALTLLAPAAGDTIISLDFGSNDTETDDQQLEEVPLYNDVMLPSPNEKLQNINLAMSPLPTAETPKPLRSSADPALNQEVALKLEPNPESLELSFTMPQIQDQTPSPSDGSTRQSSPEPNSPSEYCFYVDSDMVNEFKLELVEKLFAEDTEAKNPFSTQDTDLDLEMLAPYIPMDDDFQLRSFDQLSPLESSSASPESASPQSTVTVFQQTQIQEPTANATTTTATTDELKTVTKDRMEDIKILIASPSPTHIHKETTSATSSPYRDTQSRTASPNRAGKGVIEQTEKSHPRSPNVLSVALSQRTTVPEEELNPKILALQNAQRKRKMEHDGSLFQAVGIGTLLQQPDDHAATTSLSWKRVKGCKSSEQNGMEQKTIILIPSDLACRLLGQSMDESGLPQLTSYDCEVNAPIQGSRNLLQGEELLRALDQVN
Sequence of Hepatocyte nuclear factor 6 (Homo sapiens) (Q9UBC0 whole entry, looked up): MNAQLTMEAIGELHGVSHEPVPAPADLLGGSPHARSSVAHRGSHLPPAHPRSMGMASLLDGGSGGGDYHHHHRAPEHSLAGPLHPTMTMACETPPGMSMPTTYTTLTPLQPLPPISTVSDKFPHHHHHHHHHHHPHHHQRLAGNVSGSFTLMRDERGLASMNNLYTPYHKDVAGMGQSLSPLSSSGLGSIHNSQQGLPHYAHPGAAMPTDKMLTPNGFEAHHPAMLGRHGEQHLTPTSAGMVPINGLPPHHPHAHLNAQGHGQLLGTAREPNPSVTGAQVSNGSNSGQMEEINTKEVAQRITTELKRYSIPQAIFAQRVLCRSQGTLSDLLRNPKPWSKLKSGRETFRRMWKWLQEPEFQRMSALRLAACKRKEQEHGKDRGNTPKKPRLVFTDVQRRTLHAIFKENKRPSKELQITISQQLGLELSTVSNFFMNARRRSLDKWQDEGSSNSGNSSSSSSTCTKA

Consider `O=C(O)C(F)(F)C(F)(F)C(=O)O`, for which the result in assay [1], in assay [2], in [3], in assay [4], in assay [5] and in [6] was inactive. The compound was classed as inactive in assay [7], in assay [8], in [9], in assay [10], in assay [11] and in assay [12]. In addition, the compound was classed as inactive in assay [13], in assay [14], in [15], in assay [16], in assay [17] and in [18]. Also, the compound was classed as inactive in assay [19].
`COP(=O)(CCC(=O)NCO)OC`: the result in assay [1], in [2], in assay [3], in [4], in [5] and in assay [6] was inactive. Moreover, the compound was called inactive in assay [7], in [8], in assay [9], in [10], in assay [11] and in assay [12]. Besides, the compound was called inactive in assay [13], in assay [14], in assay [15], in assay [16], in assay [17] and in assay [18]. In addition, in assay [19], the result was inactive.
In the case of `CCOP(=S)(Oc1ccc([N+](=O)[O-])cc1)c1ccccc1` (centres undefined), the outcome in assay [1], in assay [2], in [3], in [4], in assay [6] and in [7] was inactive. For the same compound, the compound was classed as inactive in assay [8], in assay [9], in assay [10], in [13], in [15] and in assay [16]. Moreover, the compound was classed as inactive in [17] and in assay [19]. For the same compound, the AC50 in assay [5] was 3.35 µM (active).
In the case of `CC1=C(C(=O)Nc2ccccc2)S(=O)(=O)CCO1`, the AC50 in assay [1] is 21.8 µM (active); in [3], 10.7 µM (active); in assay [11], 58.6 µM (active); in assay [13], 30.2 µM (active); in assay [16], 27.2 µM (active); in assay [17] it was 45.4 µM (active). In addition, the AC50 in [19] was 9.73 µM (active). In addition, the result in assay [2], in assay [4], in [5], in [6], in assay [7] and in assay [8] was inactive. In addition, the outcome in [9], in assay [10], in assay [12], in assay [14], in [15] and in assay [18] was inactive.
For the compound `CCCCc1ccc(O)cc1`, the outcome in assay [1], in assay [2], in assay [3], in assay [4], in assay [6] and in assay [7] was inactive. Besides, the compound was called inactive in [8], in [9], in assay [10], in [11], in assay [12] and in assay [13]. For the same compound, the outcome in assay [15], in assay [17] and in assay [19] was inactive. Moreover, the results for the concentration at half-maximal activity (AC50) in assay [5], in assay [16] and in assay [18] were 7.43 µM (active), 164 µM (active) and 139 µM (active), respectively.
On to `CNC(=O)Oc1ccc(N(C)C)c(C)c1`, for which the outcome in [1], in assay [2], in assay [3], in [4], in [5] and in assay [6] was inactive. Further, the outcome in assay [7], in assay [8], in assay [9], in [10], in assay [11] and in [12] was inactive. Also, the compound was called inactive in assay [13], in assay [15], in [16], in assay [17], in [18] and in assay [19].
Regarding `Cc1ccc2c(c1N)C(=O)c1ccccc1C2=O`, the result in assay [1], in assay [2], in assay [3], in [4], in assay [6] and in assay [7] was inactive. Moreover, the call in [8], in [9], in assay [10], in assay [11], in assay [12] and in assay [13] was inactive. Also, the result in [14], in [15], in assay [16], in assay [17], in [18] and in assay [19] was inactive. Besides, the AC50 in assay [5] is 5.24 µM (active).
As for `CCCCCCCc1ccc(O)cc1`, the outcome in [1], in assay [2], in assay [3], in assay [4], in assay [6] and in assay [7] was inactive. In addition, the compound was classed as inactive in assay [8], in assay [9], in [10], in [12], in [13] and in [15]. In addition, the outcome in [16], in assay [17], in assay [18] and in assay [19] was inactive. Further, the AC50 in assay [5] is 3.89 µM (active) [middle of 4 runs].
